# Experimental data from PubChem BioAssay (NCI).
# Where “and” joins values, the source holds several entries; their conditions need not be identical. Equal values may be shown once. The panel holds about 83,000 compounds, 20% with a hit somewhere; the sample as a whole holds those more often.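 Step 1: grow cells in 96-well plates. Step 2: add test compound at a single concentration. Step 3: incubate 48 h. Step 4: record percent growth.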 Calls of active or inactive are those of the source. Rule for the calls: active = growth percent below 10; inactive = the rest.
# Legend:
# Assay in all cases: NCI-60 one-dose screen, 48 h (100 = growth as untreated, 0 = no growth, -100 = all killed)
# Details in all cases: 10 µM unless noted
# [1] = system: HCT-15 colon
# [2] = system: HT29 colon
# [3] = system: SNB-19 CNS
# [4] = system: U251 CNS
# [5] = system: PC-3 prostate
# [6] = system: SK-MEL-5 melanoma
# [7] = system: UACC-62 melanoma
# [8] = system: LOX IMVI melanoma
# [9] = system: SK-MEL-28 melanoma
# [10] = system: EKVX NSCLC
# [11] = system: SN12C renal
# [12] = system: UO-31 renal
# [13] = system: TK-10 renal
# [14] = system: ACHN renal
# [15] = system: CAKI-1 renal
# [16] = system: A498 renal
# [17] = system: CCRF-CEM leukemia
# [18] = system: MOLT-4 leukemia
structure (smiles),measurement,setting,value
O=C(Oc1cccc(OC(=O)c2ccccc2)c1)c1ccccc1,growth,[1],73% (inactive) and 102% (inactive)
same,growth,[2],79.9% (inactive) and 102% (inactive)
same,growth,[3],111% (inactive) and 98.9% (inactive)
same,growth,[4],80.4% (inactive) and 101% (inactive)
same,growth,[5],9.09% (active) and 91.8% (inactive)
same,growth,[6],101% (inactive) and 94.8% (inactive)
same,growth,[7],96.1% (inactive) and 100% (inactive)
same,growth,[8],78.3% (inactive) and 87.9% (inactive)
same,growth,[9],115% (inactive) and 100% (inactive)
same,growth,[10],102% (inactive) and 104% (inactive)
same,growth,[11],97.8% (inactive) and 99.4% (inactive)
same,growth,[12],50.4% (inactive) and 90.9% (inactive)
same,growth,[13],133% (inactive) and 85.7% (inactive)
same,growth,[14],103% (inactive) and 99.7% (inactive)
same,growth,[15],102% (inactive) and 96.7% (inactive)
same,growth,[16],99.2% (inactive) and 91.2% (inactive)
same,growth,[17],80.4% (inactive) and 107% (inactive)
same,growth,[18],85% (inactive) and 91.3% (inactive)
COC(=O)/C(=N\NC(=S)NN)C(C(=O)OC)C(=O)C(=O)Nc1cccc(C(F)(F)F)c1 (configuration not stated),growth,[7],98.2% [100 µM] (inactive) and 59.6% [100 µM] (inactive)
same,growth,[13],155% [100 µM] (inactive) and 108% [100 µM] (inactive)
CC1OC(Oc2c(-c3cc(O)c(O)c(O)c3)oc3cc(O)cc(O)c3c2=O)C(O)C(O)C1O (configuration not stated),growth,[7],59.6% [100 µM] (inactive) and -60.3% [100 µM] (active)
same,growth,[13],90.9% [100 µM] (inactive) and 92.6% [100 µM] (inactive)
COc1c(O)ccc(C2=Cc3ccc(O)cc3OC2)c1OC,growth,[7],-72.2% [100 µM] (active) and -24.7% [100 µM] (active)
same,growth,[13],1.01% [100 µM] (active) and 9.04% [100 µM] (active)
CC1CC(=O)N(N(C)C)C(C#N)(C#N)C1(C#N)C#N (configuration not stated),growth,[7],-96.5% [100 µM] (active) and -97.6% [100 µM] (active)
same,growth,[13],-97.2% [100 µM] (active) and -90.4% [100 µM] (active)
Cc1ccc(OC2CC(n3cnc4ncnc(Cl)c43)OC2Oc2ccc(C)cc2)cc1 (configuration not stated),growth,[7],11.7% [100 µM] (inactive) and -100% [100 µM] (active)
same,growth,[13],85% [100 µM] (inactive) and -100% [100 µM] (active)
COC(=O)C(=O)C(C(=O)C(=O)Nc1nc2ccc(C)cc2s1)c1nc2ccc([N+](=O)[O-])cc2[nH]c1=O (configuration not stated),growth,[7],61.1% [100 µM] (inactive) and 52.2% [100 µM] (inactive)
same,growth,[13],115% [100 µM] (inactive) and 75.4% [100 µM] (inactive)
COC(=O)/C=C\C(C#N)(C#N)N=Cc1ccsc1,growth,[7],-87.5% [100 µM] (active) and -74.6% [100 µM] (active)
same,growth,[13],-98.5% [100 µM] (active) and -84.4% [100 µM] (active)
CC(C)=CCc1cc(C2COc3cc4c(c(O)c3C2=O)C=CC(C)(C)O4)c(O)cc1O (configuration not stated),growth,[7],-86.8% [100 µM] (active) and -97.1% [100 µM] (active)
same,growth,[13],-14.3% [100 µM] (active) and -100% [100 µM] (active)
C=CC1=C(C)C2=NC1=CC1=NC(=C(CC)/C1=C\O)C=C1N=C3C(=C1C)C(=O)[C@H](C(=O)OC)C3=C1NC(=C2)[C@@H](C)[C@@H]1CCC(=O)O,growth,[7],-28.7% [100 µM] (active) and 0.467% [100 µM] (active)
same,growth,[13],3.23% [100 µM] (active) and 7.05% [100 µM] (active)
Cc1ccc(NC(=O)/C(=N\NC(N)=O)c2c(O)c3ccccc3[nH]c2=O)cc1,growth,[7],87% [100 µM] (inactive) and 83% [100 µM] (inactive)
same,growth,[13],123% [100 µM] (inactive) and 118% [100 µM] (inactive)
COc1cc(Oc2c(C)c(Cl)c(OC)c(Cl)c2OC)c2c(c1Cl)COC2=O,growth,[7],-38% [100 µM] (active) and -9.28% [100 µM] (active)
same,growth,[13],20.3% [100 µM] (inactive) and 9.52% [100 µM] (active)
COC(=O)c1cnn2c1n[n+]([O-])c1ccccc12,growth,[7],72.4% [100 µM] (inactive) and -65.7% [100 µM] (active)
same,growth,[13],126% [100 µM] (inactive) and 78.8% [100 µM] (inactive)
COc1ccc(/C=c2\[nH]c3nc(=O)c(N4CCOCC4)c(N)n3c2=O)cc1,growth,[7],67.5% [100 µM] (inactive) and 26% [100 µM] (inactive)
same,growth,[13],72% [100 µM] (inactive) and 6.01% [100 µM] (active)
COC(=O)c1ccc(NC(=O)O/N=C(\Cl)C(C)C)cc1,growth,[7],-90.3% [100 µM] (active) and -100% [100 µM] (active)
same,growth,[13],-100% [100 µM] (active)
CC(C)/C(Cl)=N/OC(=O)Nc1cccc(C(F)(F)F)c1,growth,[7],-93.1% [100 µM] (active) and -100% [100 µM] (active)
same,growth,[13],-100% [100 µM] (active)
Cc1ccc(/C=N/Nc2cnccn2)s1,growth,[7],58.8% [100 µM] (inactive) and 98.5% [100 µM] (inactive)
same,growth,[13],116% [100 µM] (inactive) and 93% [100 µM] (inactive)
Cc1cc2nn(C3CCCO3)nc2cc1C (configuration not stated),growth,[7],70.8% [100 µM] (inactive) and 101% [100 µM] (inactive)
same,growth,[13],81.3% [100 µM] (inactive) and 101% [100 µM] (inactive)
CCOc1cc2c(cc1O)/C(=N/NS(=O)(=O)c1ccc(C)cc1)C[C@@H]1[C@@H]2CC[C@]2(C)[C@@H](O)CC[C@@H]12,growth,[7],-88.9% [100 µM] (active)
same,growth,[13],-22.6% [100 µM] (active)
Cc1ccc(OCC2OC(n3cnc4c(Cl)nc(Cl)nc43)CC2Oc2ccc(C)cc2)cc1 (configuration not stated),growth,[7],-90.8% [100 µM] (active) and -89.2% [100 µM] (active)
same,growth,[13],72.8% [100 µM] (inactive) and -96.1% [100 µM] (active)
C=C1C(=O)OC2CC(C)C3(O)CCC(=O)C3(C)CC12 (configuration not stated),growth,[7],9.02% [100 µM] (active) and 6.55% [100 µM] (active)
same,growth,[13],39.8% [100 µM] (inactive) and 21.4% [100 µM] (inactive)
O=C(O)c1n[nH]nc1Cl,growth,[7],43.6% [100 µM] (inactive) and 103% [100 µM] (inactive)
same,growth,[13],98.7% [100 µM] (inactive) and 107% [100 µM] (inactive)
C[C@@H]1C[C@@H]2OC(=O)[C@]3(C)[C@H]2[C@@H](OC3(C)O)[C@]2(C)C(=O)C=C[C@@H]12 (some centres not stated),growth,[7],-84.2% [100 µM] (active) and -97.9% [100 µM] (active)
same,growth,[13],-7.81% [100 µM] (active) and -18.5% [100 µM] (active)
C=C1C2CCC3C4(C)CCCC(C)(C(=O)O)C4CCC3(C2)C1OC(=O)/C(C)=C/C (configuration not stated),growth,[7],-47.9% [100 µM] (active) and 42.1% [100 µM] (inactive)
same,growth,[13],27.3% [100 µM] (inactive) and 79.6% [100 µM] (inactive)
CC1=CC(=O)c2ccc(C)cc2C1=O,growth,[7],-90.3% [100 µM] (active) and -100% [100 µM] (active)
same,growth,[13],-100% [100 µM] (active)
O=C(Cc1nc2ccc(C(=O)c3ccccc3)cc2[nH]c1=O)C(=O)Nc1ccccc1[N+](=O)[O-],growth,[7],30.2% [100 µM] (inactive) and -20.2% [100 µM] (active)
same,growth,[13],75.1% [100 µM] (inactive) and 12.6% [100 µM] (inactive)
CC(=O)C1=C(C)N2C(=NC3=C(CCc4ccccc43)C2c2ccc(Cl)cc2)S1 (configuration not stated),growth,[7],48.8% [100 µM] (inactive) and 14.3% [100 µM] (inactive)
same,growth,[13],72.8% [100 µM] (inactive) and 35.4% [100 µM] (inactive)
COC(=O)C(C(=O)C(=O)Nc1c(C)cccc1C(C)(C)C)c1nc2ccc(Cl)cc2[nH]c1=O (configuration not stated),growth,[7],68% [100 µM] (inactive) and 84.1% [100 µM] (inactive)
same,growth,[13],141% [100 µM] (inactive) and 105% [100 µM] (inactive)
CCn1c2c(c3ccccc3c1=O)C(=O)c1ccccc1-2,growth,[7],62.3% [100 µM] (inactive) and 2.6% [100 µM] (active)
same,growth,[13],73.6% [100 µM] (inactive) and -93.6% [100 µM] (active)
O=C(O)CCCC(=O)Nn1c(Cc2ccc(Cl)cc2)n[nH]c1=O,growth,[7],70.6% [100 µM] (inactive) and 92.1% [100 µM] (inactive)
same,growth,[13],85.5% [100 µM] (inactive) and 95% [100 µM] (inactive)
COc1ccc2c(C)cc(N/N=C/c3ccc(C)s3)nc2c1,growth,[7],-86.5% [100 µM] (active) and -100% [100 µM] (active)
same,growth,[13],-66.6% [100 µM] (active) and -100% [100 µM] (active)
CC/C(Cl)=N\OC(=O)Nc1ccc(OC)cc1,growth,[7],-92.2% [100 µM] (active) and -94.2% [100 µM] (active)
same,growth,[13],-100% [100 µM] (active)
COc1ccc(N=C(C)C(C)=Nc2ccc(OC)cc2)cc1,growth,[7],9.18% [100 µM] (active) and 4.99% [100 µM] (active)
same,growth,[13],77.8% [100 µM] (inactive) and -88.6% [100 µM] (active)
CN(C)c1ccc(/C=N/n2c(-c3ccccc3)nc3ccccc3c2=O)cc1,growth,[7],47.5% [100 µM] (inactive) and 13.6% [100 µM] (inactive)
same,growth,[13],101% [100 µM] (inactive) and 30.4% [100 µM] (inactive)
C=CCn1c2c(c3ccccc3c1=O)C(=O)c1ccccc1-2,growth,[7],66.9% [100 µM] (inactive) and 11.1% [100 µM] (inactive)
same,growth,[13],47.5% [100 µM] (inactive) and -35.9% [100 µM] (active)
O=C1C=CC=C/C1=C1\N=C(c2ccccc2OCC(=O)c2ccc(Br)cc2)SS1,growth,[7],48.5% [100 µM] (inactive) and 35.3% [100 µM] (inactive)
same,growth,[13],65.8% [100 µM] (inactive) and 57.6% [100 µM] (inactive)
O=C(CCc1ccc(O)c(O)c1)c1ccc(O)c(O)c1O,growth,[7],-41% [100 µM] (active) and -97.2% [100 µM] (active)
same,growth,[13],74.7% [100 µM] (inactive) and -88% [100 µM] (active)
COc1c(OC)c(OC)c2c(c1OC)c(=O)c1ccccc1n2C,growth,[7],38.1% [100 µM] (inactive) and -44.4% [100 µM] (active)
same,growth,[13],87.4% [100 µM] (inactive) and 35% [100 µM] (inactive)
COc1ccc2nc(NC(=O)/C(C#N)=C/c3ccccc3)sc2c1,growth,[7],36.9% [100 µM] (inactive) and 15.8% [100 µM] (inactive)
same,growth,[13],52.5% [100 µM] (inactive) and -23.1% [100 µM] (active)
C[C@]12CC[C@@H]3c4ccc(OS(N)(=O)=O)cc4CC[C@H]3[C@@H]1CCC2=O,growth,[7],9.29% [100 µM] (active) and 48.3% [100 µM] (inactive)
same,growth,[13],31.9% [100 µM] (inactive) and 68.9% [100 µM] (inactive)
COC(=O)C1=CO[C@@H](OC2OC(CO)C(O)C(O)C2O)[C@H]2[C@@H](C)[C@@H](O)[C@@H](O)[C@@H]12 (some centres not stated),growth,[7],89.9% [100 µM] (inactive) and 99.1% [100 µM] (inactive)
same,growth,[13],102% [100 µM] (inactive) and 98% [100 µM] (inactive)
CC(=N/N=C/c1ccccn1)/C(C)=N/N=C(C)/C(C)=N/N=C(C)/C(C)=N/N=C(C)/C(C)=N\N=C\c1ccccn1,growth,[7],92.9% [100 µM] (inactive) and 85% [100 µM] (inactive)
same,growth,[13],99.9% [100 µM] (inactive) and 81.3% [100 µM] (inactive)
C=CC(COC(=O)C(C)(C)OC(C)=O)c1ccc(OC(=O)C(C)C)c(OC)c1 (configuration not stated),growth,[7],-92.2% [100 µM] (active) and -93.9% [100 µM] (active)
same,growth,[13],-92.8% [100 µM] (active) and -93% [100 µM] (active)
